Bioassay records from PubChem BioAssay.
A selection: hits, their analogues and other compounds. The true share with any hit is near 0.92%.
TDP1 block – blocks human tyrosyl-DNA phosphodiesterase 1; Q9NUW8; recombinant TDP1, AlphaScreen DNA substrate cleavage; Potency, µM (highest dose often 130 µM), inactives show at the top dose activity change, negative = inhibition, hits mostly inhibitors; 350,000 compounds, 0.28% hits; AID 485290; also: % is scaled to controls: 0 for no effect and ±100 for the full control effect; nearly all actives have a fitted effect of over 40% in size
Target sequence (Q9NUW8 whole entry, looked up): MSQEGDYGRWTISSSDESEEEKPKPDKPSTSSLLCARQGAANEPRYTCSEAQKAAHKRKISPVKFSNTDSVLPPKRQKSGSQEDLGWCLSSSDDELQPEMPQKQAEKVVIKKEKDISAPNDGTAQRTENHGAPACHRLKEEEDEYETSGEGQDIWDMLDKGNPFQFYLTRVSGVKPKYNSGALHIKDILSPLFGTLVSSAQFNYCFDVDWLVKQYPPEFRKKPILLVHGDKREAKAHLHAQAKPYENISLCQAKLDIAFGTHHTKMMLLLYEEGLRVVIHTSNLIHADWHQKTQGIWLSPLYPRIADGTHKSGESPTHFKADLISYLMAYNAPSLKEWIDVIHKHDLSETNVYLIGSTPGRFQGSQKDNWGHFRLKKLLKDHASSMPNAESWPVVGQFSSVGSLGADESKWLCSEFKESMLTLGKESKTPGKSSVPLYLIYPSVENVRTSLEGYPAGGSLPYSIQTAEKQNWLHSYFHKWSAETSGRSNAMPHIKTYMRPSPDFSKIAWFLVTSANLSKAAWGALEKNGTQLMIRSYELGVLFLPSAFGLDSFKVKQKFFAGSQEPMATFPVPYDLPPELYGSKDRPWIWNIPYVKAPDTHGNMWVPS
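Signal: AlphaScreen proximity between streptavidin donor and anti-FITC acceptor beads on intact substrate. Reaction: Tdp1 1 nM, substrate 15 nM final, 5 min RT after 15 min compound preincubation.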
BLM inh-1 – inhibitors of human Bloom syndrome helicase BLM; P54132; recombinant BLM DNA unwinding, fluorescence dequenching; Potency, µM (doses to about 56.1 µM), inactives show top-dose activity change, negative = inhibition, most hits filed as inhibitors; 350,000 compounds, 0.2% hits; AID 2528;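 also: plate controls were vehicle for no effect and no enzyme for full effect; nearly all actives have a fitted effect of over 35% in size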
FEN1 inh-1 – blocks human flap endonuclease 1. Recombinant FEN1 flap cleavage, fluorescence, 15 min. Potency, µM (top dose mostly 114 µM), inactives show at the top dose activity change, negative = inhibition, hits mostly inhibitors. P39748. AID 588795. 390,000 compounds, 0.35% hits; also: % is scaled to controls: 0 for no effect and ±100 for the full control effect; nearly all actives have a fitted effect of over 65% in size
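FEN1 at 10 nM, compound pretreatment for 15 min (room temperature), 50 nM final substrate to initiate; endpoint reads at 0 and 15 min; DMSO-only plates used as vehicle background.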
APEX1 inh – APE1 (human) endonuclease inhibition | P27695 | recombinant APE1, TAMRA/BHQ-2 abasic DNA cleavage fluorescence | Potency, µM (highest dose often 65.8 µM), for the others: at the top dose activity change, negative = inhibition, hits mostly inhibitors | 350,000 compounds, 0.35% hits;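 also: plate controls were vehicle for no effect and reference inhibitor for full effect; nearly all actives have a fitted effect of over 55% in size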
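Endonuclease cleavage of a quenched abasic-site DNA duplex (50 nM) by APE1 (0.75 nM) was tracked by TAMRA dequenching. Compounds were preincubated with enzyme 15 min at room temperature; data normalized to buffer-only and DMSO wells plus NSC13755 control.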
RECQ1 inh-1 – inhibitors of human RECQ1 DNA helicase; RECQ1 DNA unwinding, red fluorescence kinetic read; Potency, µM (top dose mostly 57.3 µM), inactives show at the highest dose activity, negative = inhibition, most hits filed as inhibitors; 240,000 compounds, 0.54% hits;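 also: plate controls were vehicle for no effect and no enzyme for full effect; nearly all actives have a fitted effect of over 30% in size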
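50 nM RECQ1T1 preincubated 15 min with compound in Tris pH 8.0 buffer with MgCl2, DTT, Tween-20 and 2.5 ug/ml poly(dI-dC); started with 200 nM TAMRA/BHQ-2 forked duplex and 2 mM ATP. Unwinding read as fluorescence (525/598 nm), two reads 2 h apart.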
BLM inh-2 – confirmation of inhibitors of human Bloom syndrome helicase BLM; shares compounds with BLM inh-1; BLM DNA unwinding, fluorescence quenching, biochemical; Potency, µM, for inactives: max response, negative = inhibition, hits mostly inhibitors; 220 compounds, 40% hits;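 also: strand separation dequenches TAMRA so unwinding raises red fluorescence; series mostly up to about 69 µM; % is scaled to controls: 0 for no effect and ±100 for the full control effect; nearly all actives have a fitted effect of over 45% in size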
RECQ1 inh conf – confirmation of human RECQ1 helicase inhibitors. shares compounds with RECQ1 inh-1. RECQ1 helicase DNA unwinding, fluorescence. Potency, µM (top dose mostly 229 µM), inactives show top-dose activity change, negative = inhibition, most hits filed as inhibitors. 610 compounds, 28% hits. AID 2708; also: % is scaled to controls: 0 for no effect and ±100 for the full control effect; nearly all actives have a fitted effect of over 45% in size
ADP FP counter – displaces ADP in a fluorescence polarization counter-screen for RECQ1 hits; ADP fluorescence polarization displacement counterscreen; shares compounds with RECQ1 inh-1; 530 compounds, 27% hits; Potency, µM (top dose mostly 228 µM), inactives show at the top dose activity change, negative = inhibition, actives largely listed as inhibitors; also: % is scaled to controls: 0 for no effect and ±100 for the full control effect; nearly all actives have a fitted effect of over 45% in size
RECQ1 inh-2 – blocks human RECQ1 DNA unwinding; shares compounds with RECQ1 inh-1; recombinant RECQ1 DNA unwinding, red fluorescence; Potency, µM (top dose mostly 119 µM), without a hit: at the highest dose activity, negative = inhibition, usual class: inhibitors; 1,100 compounds, 15% hits; also: % is scaled to controls: 0 for no effect and ±100 for the full control effect; nearly all actives have a fitted effect of over 50% in size
FEN1 inh-2 – confirmation of human FEN1 inhibitors | shares compounds with FEN1 inh-1 | FEN1 flap cleavage, TAMRA/BHQ2 fluorogenic DNA substrate | Potency, µM, hits mostly inhibitors | 880 compounds, 79% hits | AID 720498; also: nearly all actives have a fitted effect of over 60% in size
The depositor's hits bear a star; i = inactive; u = inconclusive; x = no result shown; + = active, no number; [ ] = another dose, or the depositor's remark. Calls follow the shape of the dose curve; as a rule, active = well fitted curve in the direction sought with a large enough effect; inconclusive = small, poorly fitted or top-dose-only effect, or another doubt; inactive = no such curve, though single readings can be large; an effect the other way counts as inactive or inconclusive. Potency is read from the fitted curve at half-maximal effect.

SMILES | TDP1 block | BLM inh-1 | FEN1 inh-1 | APEX1 inh | RECQ1 inh-1 | RECQ1 inh-2 | others
CCc1cccc2c(C(O)c3c[nH]c4ccccc34)c[nH]c12 (configuration not stated) | x | x | -22% | x | x | x
CCN1/C(=C\C(=S)Nc2ccccc2)Sc2ccccc21 | 10% | -9% | -5% | -4% | -1% | x
COc1ccc(-c2csc(NC(=O)c3ccc(S(=O)(=O)N4CCc5ccccc5C4)cc3)n2)c(OC)c1 | 3% | -4% | -3% | 17% | i | x | RECQ1 inh conf=4%;ADP FP counter=-10%
Cc1cccc(N2CCN(C(=O)Cc3ccc(-n4c(=O)[nH]c5ccsc5c4=O)cc3)CC2C)c1 (configuration not stated) | 0% | 2% | -2% | 14% | -7% | x | RECQ1 inh conf=-4%;ADP FP counter=3%
NC(=O)[C@H]1CC2(CC(c3cccc(NC(=O)CC(c4ccccc4)c4ccccc4)c3)=NO2)CN1C(=O)CC(c1ccccc1)c1ccccc1 (some centres not stated) | -4% | -6% | -15% | -4% | -12% | x
C=CCOC(=O)N[C@H](C[N+](=O)[O-])c1ccccc1 | 4% | 1% | x | -4% | i | x
CCOc1ccc(S(=O)(=O)N(CC(=O)Nc2ccc(OC)c(Cl)c2)c2ccccc2)cc1 | x | 0% | 2% | x | x | x
CCn1c(=O)c2sccc2n2c(CCC(=O)Nc3ccc(F)cc3)nnc12 | 0% | -3% | -1% | x | x | x
C/C=C/OC(=O)NC(c1ccccc1)[C@@]1(C(=O)OC)CCCC1=O (some centres not stated) | 7%[21 µM] | -2%[12.4 µM] | x | 3%[12.4 µM] | i[11.5 µM] | x
CCOc1ccc(CC(=O)Nc2cccc(-c3ccc4nnc(C)n4n3)c2)cc1 | 8% | 7% | 1% | 13% | -6% | x
COc1cccc(-n2c(SCc3cc(=O)oc4cc(O)c(O)cc34)nc3ccccc3c2=O)c1 | -3% | 10µM* | 50µM* | 10µM* | 25µM* | 13µM* | FEN1 inh-2=27*
O=C1c2ccccc2C(=O)c2c(NCc3cccnc3)cccc21 | 11% | -16% | -18% | 1% | -14% | x
Cc1ccc(-c2nn(CCC(=O)O)cc2CCC(=O)O)cc1 | 3% | 0% | -2% | 3% | i | x | RECQ1 inh conf=14%;ADP FP counter=u
[O-][n+]1ccccc1SSc1cccc[n+]1[O-] | 11% | 0% | x | x | x | x
C=CCNC(=O)c1cc2c(=O)c3ccccc3oc2nc1C | 3% | -1% | -12% | -12% | 28µM* | -10%
Cc1cccc(NC(=O)C(Cc2ccccc2)NS(=O)(=O)c2ccc3c(c2)c(=O)n(C)c(=O)n3C)c1 (configuration not stated) | 0% | -2% | -1% | x | x | x
Cc1noc(NS(=O)(=O)c2ccc(N/C=C\C(=O)c3ccc(Br)cc3)cc2)c1C | 10% | -11% | 6% | -1% | u | -22%
O=[N+]([O-])c1ccc(Nc2nc(NCCN3CCOCC3)nc(Nc3ccc(Cl)cc3)n2)cc1 | x | x | -15% | x | x | x
Nc1ccc[n+](CC(=O)c2ccc(F)cc2)c1 | x | x | 8% | x | x | x
CCOC(=O)[C@@H](C)N(C(=O)OC(C)(C)C)S(=O)(=O)N(Cc1ccccc1)[C@@H](C(=O)OC)C(C)C | x | x | -7% | x | x | x
Cc1cc[n+](-c2[nH]c(=O)sc2/C=N/N=C(\[O-])c2ccncc2)cc1C | -11% | -10% | u | -38% | x | x
COc1ccc(C(=O)Nc2nnc(SCc3cc(=O)c4cc(C)cc(C)c4[nH]3)s2)cc1 | 3% | 20µM* | 14% | x | x | x | BLM inh-2=18µM*
CCc1ccc(C(=O)c2cn(CC(=O)Nc3cccc(OC)c3)c3ccc(OC)cc3c2=O)cc1 | x | 20µM* | 40µM* | 28% | x | x | BLM inh-2=20µM*;FEN1 inh-2=67*
Cc1cc(=O)[nH]c2c(N=Nc3ccc(O)cc3)c(N)nn12 | 9% | 16µM* | -32% | u | i | x | BLM inh-2=u
CCN(CCO)c1nc(SC)nc2c1sc1nc(-c3ccco3)c3c(c12)CCC3 | 4% | 10µM* | -9% | u | -5% | x | BLM inh-2=u
SMILES | TDP1 block | BLM inh-1 | FEN1 inh-1 | APEX1 inh | RECQ1 inh-1 | RECQ1 inh-2 | others
N#Cc1c(NC(=O)/C=C/c2ccco2)sc2c1CCCC2 | -4% | -7% | 4% | u | -19% | x
N#Cc1c(-c2ccc(C(F)(F)F)cc2)no[n+]1[O-] | x | x | x | -2% | x | x
CCc1nnc(NS(=O)(=O)c2ccc(N/C=C\C(=O)c3cccc4ccccc34)cc2)s1 | 6% | -2% | -9% | 15% | u | u
O=C(c1ccc(Cl)c(S(=O)(=O)N2CCCCCC2)c1)N1CCCCC1 | 5% | -3% | -6% | 54% | x | x
O=C(Nc1nc2ccc(SC(F)F)cc2s1)c1ccc(NS(=O)(=O)c2ccc(F)c(F)c2)cc1 | 2% | -19% | u | -9% | u | u
CC(=O)N1CCc2cc(S(=O)(=O)Nc3ccc(C)c(C)c3)ccc21 | 1% | x | x | x | x | x
O=C1CCCC2=C1C1(CCCC1)N=C(Nc1nc3cc(Br)ccc3o1)N2 | 0% | x | x | x | x | x
Cc1csc(NC(=O)CCc2nc3ccccc3s2)n1 | 5% | -3% | 3% | 0% | 14% | x
Cc1c(Cl)cccc1NS(=O)(=O)c1ccc2c(c1)C1C=CCC1C(c1ccc(C(=O)O)cc1)N2 (configuration not stated) | x | u | 25µM* | -10% | 28µM* | u | FEN1 inh-2=60*
COC(=O)CCCC1=CC2=CC(=O)C(C)(OC(=O)c3cccs3)C(=O)C2=CO1 (configuration not stated) | -4% | -10% | x | u | u | u
N=c1c(C(=O)NCc2ccc(F)cc2)cc2c(=O)n3ccccc3nc2n1CCCN1CCOCC1 | -3% | -7% | 14% | 15% | u | 3%
O=C(Nc1cccc(S(=O)(=O)N2CCOCC2)c1)[C@@H]1CCCN1S(=O)(=O)c1ccc(Cl)cc1 | -6% | -8% | 19% | -1% | -1% | x | RECQ1 inh conf=-9%;ADP FP counter=25%
